# Assay results reported in PubChem BioAssay AID772 (SRMLSC, 2007).
# Hit rate of the full screen: of about 3,300 compounds, about 20 (0.6%) were called active.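 The calls were made as follows: active = growth inhibition above 90%, meaning viable cell count cut by more than 90% versus vehicle controls; inactive = growth inhibition below 90%.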 For the sample, actives were picked, then their nearest neighbours and some compounds at random.
# Test: HT29 colon tumor cell growth inhibition, primary screen, imaging, high content imaging, 72 h, CellTiter-Glo (AID 772);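 as to condensed nuclei: condensed means nuclear area below control median minus 1.5 SD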
# Details: HCS imaging cell count, at 10 µM, stronger effect = higher value; for condensed nuclei: measured here: percent cells with condensed nuclei
# [1] = measured here: ATP CellTiter-Glo viability
Compound,growth inhibition,growth inhibition [1],condensed nuclei
O=C1C(=O)N(CCN2CCOCC2)C(c2ccccn2)/C1=C(/O)c1ccc(F)cc1 (centres undefined),-59.2% (inactive),-29.6%,3.57%
O=C(O)C(Cc1c[nH]c2ccccc12)NS(=O)(=O)c1cccc2nsnc12 (centres undefined),9.77% (inactive),1.74%,1.59%
COc1cc2nc(N3CCN(C(=O)c4ccco4)CC3)nc(N)c2cc1OC,94.7% (active),67.4%,30.2%
Cc1nc2sccn2c(=O)c1CCN1CCC(=C(c2ccccc2)c2ccc(F)cc2)CC1,29.7% (inactive),6.78%,5.93%
Cc1ccc(OCc2nnc(NC(=O)c3ccco3)s2)c(C)c1,-8.86% (inactive),-6.84%,11.2%
Cc1ccc(-n2c(=O)c3c4c(sc3n3c(C)nnc23)COC(C(C)C)C4)cc1 (centres undefined),-38% (inactive),-56.1%,4.02%
Cc1cc2c(c(=O)n1CC1CCCO1)C(c1ccc3c(c1)OCO3)C(C#N)=C(N)O2 (centres undefined),-29.9% (inactive),-39%,2.84%
O=C(NC1CCS(=O)(=O)C1)N1CCCCC1 (centres undefined),28.2% (inactive),4.61%,9.88%
CC1CCN(c2oc(-c3ccccc3Cl)nc2C#N)CC1,39.9% (inactive),-1.14%,4.72%
COC(=O)/C=c1/s/c(=C(/C#N)C(=O)N2CCOCC2)n(-c2ccccc2)c1=O,-9.52% (inactive),-73%,5.81%
COc1ccccc1C(=O)N1CCCC1(C#N)c1ccccc1 (centres undefined),-76.6% (inactive),-54.8%,2.93%
Fc1ccc(C2C3=C(Nc4ncnn42)c2ccccc2OC3c2ccncc2)cc1 (centres undefined),61.8% (inactive),20.5%,17.7%
Fc1ccc2[nH]c3c(N4CCN(C5CCCCC5)CC4)ncnc3c2c1,86.8% (inactive),96.8%,43.8%
CCc1[nH]c(=O)c(C#N)c2c1CSC(C)(C)C2,9.49% (inactive),-3.16%,4.45%
OCCN(CCO)c1ncnc2c1sc1nc(N3CCOCC3)c3c(c12)CCCC3,49.2% (inactive),92.5%,17.2%
CCCCCOc1ccccc1C(=O)NCC(=O)O,-69.1% (inactive),-28.9%,1.44%
Cn1cc(Br)cc2nc(C(F)(F)F)nc1-2,1.5% (inactive),19.5%,22.8%
CCOc1cccc(-c2nnc3sc(-c4cc(OC)c(OC)c(OC)c4)nn23)c1,-44.5% (inactive),-50.4%,2.45%
Cc1nc(Sc2cccn2C)c(C(F)(F)F)c(=O)[nH]1,26% (inactive),-42.6%,1.74%
CCN(CC)c1ccc2cc(C(=O)Nc3ccccn3)c(=O)oc2c1,12.7% (inactive),-23.3%,5.56%
CSc1nc2sc3c(c2c2nnnn12)CCCC3,37.7% (inactive),9.47%,2.53%
c1ccc(Cc2nn[nH]n2)cc1,14.9% (inactive),-16.9%,4.71%
CC1(C)Cc2c(C#N)c(SCc3nc4ccccc4[nH]3)nc(N3CCOCC3)c2CO1,90.8% (active),83.4%,5.26%
CC12CCC(C(=O)NCCCN3CCOCC3)(OC1=O)C2(C)C (centres undefined),-26.1% (inactive),-11.1%,1.65%
Cc1ccc2[nH]c3c(N4CCN(Cc5ccccc5)CC4)ncnc3c2c1,50.9% (inactive),7.07%,2.3%
N/C(CCN1CCCCC1)=N/O,20.8% (inactive),13.8%,6.52%

Compound,growth inhibition,growth inhibition [1],condensed nuclei
CN(C)CC(O)COc1ccc(C(C)(C)c2ccc(OCC(O)CN(C)C)cc2)cc1 (centres undefined),61.9% (inactive),98.3%,18.1%
COC(=O)c1ccccc1NC(=O)C1COc2ccccc2O1 (centres undefined),16.2% (inactive),13.5%,13.5%
COc1ccc2[nH]c(C)c(C(=O)CN3CCc4cc(OC)c(OC)cc4C3)c2c1,-33.9% (inactive),-14.6%,2.58%
COn1c(SC2CCCCC2)nc2ccccc2c1=O,52.3% (inactive),29.2%,12.3%
CCOc1ccc(C2C(C(=O)c3ccc(C)o3)=C(O)C(=O)N2CCN2CCOCC2)cc1OC (centres undefined),-37.5% (inactive),-33.6%,4.84%
Cc1nc2ccccn2c(=O)c1CCN1CCC(C(=O)c2ccc(F)cc2)CC1,73.8% (inactive),86.5%,24.8%
Cc1nn2c(-c3ccc(Cl)cc3)nnc2s1,0.82% (inactive),-46.2%,2%
CCN(CC)c1ccc2cc(-c3nnc(-c4ccncc4)o3)c(=O)oc2c1,99.1% (active),-9.72%,4.75%
C=CCc1cccc(/C=N/c2ncn[nH]2)c1O,-6.01% (inactive),-17.7%,2.92%
N#Cc1nc(COc2ccc(Br)cc2)oc1N1CCCC1,31.9% (inactive),-4.22%,13.2%
Cc1cccc(-n2ncc3c(NCc4ccco4)ncnc32)c1,88.8% (inactive),83.6%,12.1%
CCN(CC)CCOC(=O)c1c(C)n(C)c2ccc(OC)cc12,-57.1% (inactive),-23%,3.82%
CCOC(=O)c1c(C)n(C)c2ccc(OC)c(NC(=O)CCN3CCSCC3)c12,-24% (inactive),-19.5%,1.98%
C=CCOC(=O)C(C#N)c1nc2ccccc2nc1N1CCN(c2ccccc2OCC)CC1 (centres undefined),-8.05% (inactive),-23.8%,3.97%
CCCCC(CCC(=O)Nc1ccc(C(=O)OC)cc1)C(=O)O (centres undefined),37.5% (inactive),-7.18%,1.33%
O=C1[C@@H]2[C@H](C(=O)N1n1cnnc1)[C@H]1C=C[C@@H]2C1,-36.7% (inactive),4.74%,7.85%
COCCN(CCOC)C(=O)C12CCC(C)(C(=O)C1)C2(C)C (centres undefined),31.4% (inactive),-4.4%,10.7%
CCCCOC(=O)c1ccc(NC(=O)CSc2nncn2C)cc1,11.7% (inactive),-49.6%,2.84%
CCCCCCc1cc2cc(-c3nnc(-c4ccccc4O)o3)c(=O)oc2cc1O,23.4% (inactive),12.5%,4.18%
Cc1nc(NCCCO)c(C#N)c2c1COC(C)(C)C2,26.3% (inactive),-0.61%,5.86%
Cc1cc(C)nc(N(C#N)CC(=O)N(c2ccccc2)C(C)C)n1,-23.3% (inactive),-17.6%,7.69%
CCOC(=O)c1ccc(NC(=O)CCC(CC)C(=O)O)cc1 (centres undefined),-26.9% (inactive),-22.9%,2.9%
Clc1ccc2[nH]c3c(NCCCN4CCOCC4)ncnc3c2c1,88.5% (inactive),96.8%,45.3%
CC(=O)c1cc(C#N)c(SCc2ccncc2)nc1C,26.3% (inactive),11%,4.17%
CCN(CC)Cc1cc(C(C)=O)ccc1OCC(C)C,-17.7% (inactive),-47.7%,2.8%
Cc1ccc2[nH]c3c(N4CCN(Cc5ccc6c(c5)OCO6)CC4)ncnc3c2c1,73.7% (inactive),96.6%,29.9%

Compound,growth inhibition,growth inhibition [1],condensed nuclei
CCOC(=O)CNS(=O)(=O)c1cc(-c2n[nH]c(=O)c3ccccc23)ccc1C,-38.6% (inactive),-21.1%,6.33%
CCN(CC)CC#CCOC(=O)C(O)(c1ccccc1)C1CCCCC1 (centres undefined),93.1% (active),92.7%,18.4%
CCCOc1ccc(Cl)cc1CN1CCOCC1,-59.3% (inactive),-68.7%,3.51%
Cc1ccccc1N1C(=O)CC(Sc2nnc(-c3ccccc3)o2)C1=O (centres undefined),-77.9% (inactive),-47.7%,3.38%
CC1(c2ccco2)NC(=O)NC1=O (centres undefined),16.9% (inactive),7.41%,12.6%
N#CC1=C(C=Nc2ccccc2O)CCC1,2.22% (inactive),-3.16%,1.93%
Cc1ccc(OCC(=O)NCC(=O)n2nc(C)cc2C)cc1,-54.1% (inactive),-44.3%,2.73%
Cn1c(OCc2ccco2)nc2c1c(=O)n(Cc1ccc(Cl)c(Cl)c1)c(=O)n2C,-4.69% (inactive),-10%,6.05%
COc1ccc2[nH]c3c(N4CCN(Cc5ccc6c(c5)OCO6)CC4)ncnc3c2c1,20.7% (inactive),21%,1.08%
Cn1c(Cl)nc2c1c(=O)n(Cc1cccc(Br)c1)c(=O)n2C,58.3% (inactive),38%,20.4%
C=CCn1cnc2c(c1=O)c1nc3ccccc3nc1n2-c1ccc(C)cc1,31.2% (inactive),-2.67%,2.48%
Cc1nc2sccn2c(=O)c1CCN1CCC(=C(c2ccc(F)cc2)c2ccc(F)cc2)CC1,93.1% (active),84.8%,24.1%
Cc1ccc(-c2nnc(-c3cccc(Br)c3)o2)cc1,20.1% (inactive),-5.25%,0%
COCCCNC(=O)C(C#N)c1nc2ccccc2nc1N1CCN(Cc2ccccc2)CC1 (centres undefined),0% (inactive),11.6%,4.88%
Cc1ccc2[nH]c3c(N4CCCCCC4)ncnc3c2c1,96.5% (active),96%,39.6%
CCCCSc1nc(N)c(C#N)c(-c2cccs2)c1C#N,95.4% (active),86.1%,41.7%
O=C1c2ccccc2C(=O)C1c1ccc2ccccc2n1,18.9% (inactive),7.1%,4.03%
CCN(CC)S(=O)(=O)c1cccc2c(N(C)C)cccc12,-83.5% (inactive),-46.3%,4.17%
Cc1ccc2[nH]c3c(N4CCOCC4)ncnc3c2c1,-53.8% (inactive),-45.3%,5.07%
Clc1ccc(-n2ncc3c(NCc4ccco4)ncnc32)cc1,90.8% (active),93.7%,40%
CCOC(=O)c1c(C)n(C)c2ccc(O)c(S(=O)(=O)c3ccccc3)c12,0.86% (inactive),-12.9%,2.84%
CCN(CC)C(=O)CSc1nc2ccccc2c(=O)n1CC1CCCCC1,65.6% (inactive),31.7%,18.9%
Cc1cc(C(=O)O)c(CSc2ncn[nH]2)o1,-5.63% (inactive),-62.3%,6.05%
Cn1c(=O)c2c(nc(Br)n2Cc2ccc3ccccc3c2)n(C)c1=O,57.1% (inactive),9.53%,5.08%
COc1cc2c(C(=O)N3CCN(c4ccccc4)CC3)c(C)oc2cc1Br,-0.57% (inactive),-11.3%,5.92%
CCN(CC)CCN1C(=O)C(=O)/C(=C(/O)c2c(C)[nH]c(C(=O)OC)c2C)C1c1cccc(OC)c1 (centres undefined),-109% (inactive),-54.7%,4.61%
